Shiga inhibitor = A qHTS for Small Molecule Inhibitors of Shiga Toxin. Vero cells, Shiga toxin protein synthesis inhibition reporter. inhibition, % at 38.7 µM. actives 9.2% (n = 290,000). AID 2315, 2010; in the data active = inhibition mostly above about 28%, no sharp cut-off; inactive = mostly below about 43%
HCMV inh = qHTS Assay for inhibitors of the human cytomegalovirus (HCMV); HFF cells, HCMV-luciferase reporter, 72 h; hits give low values; activity change, negative = inhibition, % at 57.5 µM; actives 4.5% (n = 410,000); in the data active = activity change below about -60%; inconclusive = no clear call, values can overlap the other calls; inactive = above about -39%
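Luciferase read-out from HCMV-luciferase-infected HFFs (MOI 1 PFU/cell) 72 h post infection at 37C; compounds added after 16 h cell attachment; activity normalized between buffer-only basal and Salinomycin (10uM) inhibitor controls.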
Pf growth 96h = Primary qHTS for delayed death inhibitors of the malarial parasite plastid, 96 hour incubation; Potency, µM (top dose mostly 28.7 µM), most hits filed as inhibitors; AID 504834, 2011; P. falciparum luciferase reporter growth, 96 h; actives 6.9% (n = 320,000)
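Compounds incubated with erythrocytes infected by luciferase-expressing P. falciparum (2% hematocrit, 0.05% parasitemia final) for 96 hours, 37 C in 5% CO2. Growth inhibition scored as decreased luciferase luminescence.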
HCV inh = qHTS Assay for Inhibitors of Hepatitis C Virus (HCV); Huh7.5.1 HCVcc-Cre infection, luciferase reporter, 44 h; Potency, µM (series often up to 41.8 µM), actives largely listed as inhibitors; actives 3.4% (n = 340,000); AID 651820, 2012
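After 44 h co-culture of compound, cells and HCVcc-Cre (~0.5 moi), substrate is added for 15 min at room temperature and luciferase measured over 15 sec. Cells were seeded at 1,000/well and pre-cultured 4 h.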
Pf growth 48h = Primary qHTS for delayed death inhibitors of the malarial parasite plastid, 48 hour incubation | AID 504832, 2011 | actives 5.9% (n = 310,000) | Potency, µM (doses to about 28.7 µM), most hits filed as inhibitors | P. falciparum luciferase growth in erythrocytes, 48 h
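Cell-based growth assay: transgenic P. falciparum expressing firefly luciferase, cultured in red cells within RPMI 1640 containing 0.5% w/v Albumax, 24 mM bicarbonate and gentamycin. A drop in luciferase activity indicates inhibition.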
Cycloheximide cs = Cycloheximide Counterscreen for Small Molecule Inhibitors of Shiga Toxin. cell reporter, cycloheximide protein synthesis inhibition counterscreen. max response, %. actives 12% (n = 300,000). AID 2314, 2010; in the data active = max response mostly above about 13%, no sharp cut-off; inactive = mostly below about 14%; note: read at 38.3 µM for the half of the compounds with a filed dose
Each line names hits and unclear results; the compound was inactive in the other large screens. The list is not random: actives were taken first. Their share in the collection is about 21%. Unless noted, calls come from the whole dose curve; as a rule, active = well fitted inhibition curve with a large enough effect; inconclusive = small, poorly fitted or top-dose-only effect, or another doubt; inactive = no such curve, though single readings can be large or run the other way.

CCOC(=O)c1c(-c2ccccc2)oc2ccc(N(C(C)=O)S(=O)(=O)c3ccc(CC)cc3)cc12	none (no result: Shiga inhibitor, Pf growth 96h, HCV inh, Pf growth 48h, Cycloheximide cs)
COc1ccc(CCNC(=O)C(C)n2nc(C)c3c(C)n(-c4ccc(C)cc4)nc3c2=O)c(OC)c1 (configuration not stated)	HCMV inh -98, Pf growth 96h 3.3µM, HCV inh 3.2µM, Pf growth 48h 13µM
COc1ccc(C2CC(c3cccs3)=NN2C(=O)CSc2nc(=O)n3ccccc3n2)cc1 (configuration not stated)	Pf growth 96h 8.28µM, HCV inh inconclusive, Pf growth 48h 13.1µM (no result: Shiga inhibitor, Cycloheximide cs)
CN(Cc1cccs1)C(=O)C1CC(=O)N(Cc2ccccc2)C1 (configuration not stated)	none (no result: Shiga inhibitor, Cycloheximide cs)
COc1cccc(-n2nc(C(N)=O)c(O)cc2=O)c1	none
O=C(Nc1ccc(C(=O)c2ccccc2)cc1)c1ccccc1	Shiga inhibitor 148, Pf growth 96h inconclusive, HCV inh 2.8µM, Cycloheximide cs 56
C=CCN(CC=C)S(=O)(=O)c1ccc(NC(=S)NC(=O)c2ccco2)cc1	HCMV inh inconclusive, HCV inh inconclusive, Pf growth 48h inconclusive (no result: Pf growth 96h)
COC(=O)[C@H]1CC=C[C@H]2CCN(Cc3ccc(Cl)c(Cl)c3)C(=O)[C@@H]12	none (no result: HCMV inh, Pf growth 96h, HCV inh, Pf growth 48h)
O=C(Nc1ccccc1Oc1cccnc1)C1CCCN(C/C=C/c2ccccc2)C1 (configuration not stated)	Pf growth 96h inconclusive, HCV inh inconclusive, Pf growth 48h 5.2µM
CCOC(=O)c1cccc(NC(=O)c2cnc3ccccc3n2)c1	HCV inh inconclusive, Pf growth 48h inconclusive, Cycloheximide cs 35.4
CN(C)c1cccc(C(=O)NNC(=S)NC2CC3CCC2C3)c1 (configuration not stated)	Shiga inhibitor 56, Cycloheximide cs 32
CCN(CC)CCNC(=O)c1cc2cc(Br)ccc2s1	Pf growth 96h inconclusive, HCV inh 12.6µM
O=S(=O)(NCCc1ccccc1)c1ccccc1Br	none (no result: HCMV inh, Pf growth 96h, HCV inh, Pf growth 48h)
COc1ccc2cc3cc(C(=O)NCCN4CCN(c5ccccc5F)CC4)oc3nc2c1	HCV inh inconclusive, Pf growth 48h inconclusive
CC(=O)c1cccc(N2Cc3ccccc3C2=NC(=O)CCl)c1	Pf growth 96h 13µM, Cycloheximide cs 25
CCOCCCNC(=O)CN1CCN(S(=O)(=O)c2ccc3c(c2)CCC3)CC1	Pf growth 96h inconclusive (no result: Shiga inhibitor, Cycloheximide cs)
Cc1onc(-c2ccccc2)c1C(=O)OCc1nnc(-c2ccccc2)o1	Pf growth 96h inconclusive (no result: Shiga inhibitor, Cycloheximide cs)
O=C1/C(=C\c2ccc3c(c2)OCO3)CCC/C1=C/c1ccc2c(c1)OCO2	HCMV inh -89
Cc1ccc(NC(=O)CCc2nc3ccccc3c(=O)[nH]2)cc1S(=O)(=O)N1CCOCC1	Pf growth 96h 4.15µM, HCV inh inconclusive, Pf growth 48h inconclusive (no result: Shiga inhibitor, Cycloheximide cs)
NC(=O)N/N=C/c1cn(-c2ccccc2)nc1-c1cccnc1	none (no result: HCMV inh)
COc1ccc(C(=O)NC(=S)Nc2ccc3c4c(cccc24)CC3)cc1OC	none
O=C(Nc1ccc(-n2cccn2)cc1)C1CCN(Cc2ccccn2)CC1	Pf growth 48h inconclusive (no result: HCV inh)
O=C(N/N=C/c1cccs1)c1cc(C2CC2)nc2ccccc12	HCV inh inconclusive
COC(=O)c1ccccc1NC(=O)Nc1ccc(C(=O)N2CCCC2)cc1	Pf growth 96h inconclusive
CC(=O)Nc1ccc(OCCC[n+]2ccccc2)cc1	none
C=C1CCN([C@H](C(=O)NCc2ccco2)C(C)C)S(=O)(=O)c2ccccc21	none
CCCc1ccc2oc(C(=O)N(C)CCn3ccnc3C)c(C)c2c1	Shiga inhibitor 20, HCV inh inconclusive, Cycloheximide cs 13
O=C(Nc1ccccc1)Nc1nncs1	none
CCCOC(=O)c1cccc(NC(=O)C(C)(C)C)c1	Shiga inhibitor 32.2, HCV inh inconclusive, Cycloheximide cs 18.1
CCOc1ccc(NC(=O)Cn2nc(-c3ccccc3Cl)n(CC)c2=S)cc1	HCMV inh -61.6, Pf growth 96h inconclusive, HCV inh inconclusive, Pf growth 48h inconclusive
O=C(c1cc(Cl)ccc1Cl)N1CCOCC1	Pf growth 96h 13.1µM
O=C(Cc1ccccc1)c1ccc(O)cc1	none (no result: Shiga inhibitor, Pf growth 96h, Pf growth 48h, Cycloheximide cs)
CCCCCc1ccc(OCCC[n+]2ccccc2)c(CCCCC)c1	HCMV inh -98.6, Pf growth 96h inconclusive, HCV inh 10µM, Pf growth 48h 1.85µM
C=CCn1c(NCc2ccc3c(c2)OCO3)nc2ccccc21	Shiga inhibitor active, Pf growth 96h inconclusive, HCV inh inconclusive, Pf growth 48h inconclusive, Cycloheximide cs 33
CCN(CC)C(=O)c1cn(CCC#N)nc1-c1ccc2ccccc2c1	Pf growth 96h inconclusive
CC(C)C12CN3CC(C(C)C)(CN(C1)C3c1ccc(Cl)cc1)C2=O (configuration not stated)	none (no result: Shiga inhibitor, Pf growth 96h, HCV inh, Pf growth 48h, Cycloheximide cs)
CC(=O)Nc1sc2c(c1C(c1ccc(F)cc1)N1CCOCC1)CCCC2 (configuration not stated)	HCMV inh -86, Pf growth 96h 1.2µM (no result: Pf growth 48h)
Cc1ccccc1CN1CCCC(C(=O)Nc2ccc(-c3ccn[nH]3)cc2)C1 (configuration not stated)	HCMV inh -63, HCV inh inconclusive, Pf growth 48h inconclusive
O=C(N/N=C/c1cccc2ccccc12)C(=O)N1CCCC1	HCMV inh -71
COc1ccc(C2(c3ccc(OC)cc3)NC(=O)N(CC(=O)NCC(C)c3ccccc3)C2=O)cc1 (configuration not stated)	Pf growth 96h 12µM, HCV inh inconclusive, Pf growth 48h 12µM (no result: Shiga inhibitor, Cycloheximide cs)
CCn1c(SCC(=O)Nc2ccc(C(C)=O)cc2)nc2nc3c(cc2c1=O)CCCC3	Shiga inhibitor 46, HCMV inh inconclusive, Pf growth 96h inconclusive, HCV inh inconclusive, Pf growth 48h inconclusive, Cycloheximide cs 26
CSc1ccccc1NC(=O)C1(C)CCN1C(=O)CCC1CCCC1 (configuration not stated)	none (no result: Shiga inhibitor, Pf growth 96h, HCV inh, Pf growth 48h, Cycloheximide cs)
COc1ccc(-c2nc3c4ccccc4n(CC(=O)N4CCN(c5ccccc5F)CC4)c(=O)n3n2)cc1	none (no result: Shiga inhibitor, Pf growth 96h, HCV inh, Pf growth 48h, Cycloheximide cs)
CCOC(=O)Cc1csc(NC(=O)c2ccoc2C)n1	Shiga inhibitor 83.6, HCV inh inconclusive, Cycloheximide cs 29.3 (no result: Pf growth 96h)
O=C(Nc1ccc(F)cc1F)N1CCCN(c2ccc([N+](=O)[O-])cn2)CC1	HCMV inh inconclusive, Pf growth 96h inconclusive, HCV inh inconclusive, Pf growth 48h inconclusive
CCOc1ccc(NC(=O)c2cc3cc4ccc(OC)cc4nc3o2)cc1	Pf growth 96h 5.2µM (no result: Pf growth 48h)
O=c1[nH]c2cc([N+](=O)[O-])ccc2c2ccccc12	none (no result: Shiga inhibitor, Pf growth 96h, Pf growth 48h, Cycloheximide cs)
CCN(CC)CCN(C(=O)c1cc2c(ccc3ccccc32)oc1=O)c1nc2cc3c(cc2s1)OCCO3	HCMV inh -98, Cycloheximide cs 21
O=C(Nc1ccc(N2CCCC2)c(Cl)c1)c1ccc([N+](=O)[O-])cc1	HCV inh inconclusive, Pf growth 48h inconclusive
CC(C)NC(=O)CC1Nc2c3ccccc3nc(=S)n2C1=O (configuration not stated)	none

Screening results: PubChem BioAssay, National Center for Advancing Translational Sciences (NCATS)
